Bioassay records from PubChem.
Sampled rows, rich in hits. Any-hit rate of the full collection: about 3.1%.
PLK1 PBD inh – PLK1 (human) polo-box domain binding inhibition; P53350; Plk1 PBD binding of FITC phosphopeptide, fluorescence polarization; Potency, µM, for the others: max response, negative = inhibition, actives largely listed as inhibitors; hit rate 2.8% among 360,000; further: potency means the concentration at half of the fitted maximal effect; series mostly up to about 57 µM; on the % scale 0 is the no-effect control and ±100 the full control effect; nearly all actives have a fitted effect of over 65% in size
uPA generation – cell surface uPA generation inhibition | cell surface uPA generation assay, qHTS | Potency, µM (highest dose often 38.3 µM), without a hit: at the top dose activity change, negative = inhibition, usual class: inhibitors | hit rate 0.31% among 330,000 | AID 540303; active means well fitted inhibition curve with a large enough effect; inconclusive means small, poorly fitted or top-dose-only effect; inactive means no such curve, though single readings can be large or run the other way; tested in mouse RAW 264.7 cells; further: potency means the concentration at half of the fitted maximal effect; on the % scale 0 is the no-effect control and ±100 the full control effect; nearly all actives have a fitted effect of over 55% in size
VDR inh – blocks the human vitamin D receptor; VDR-SRC2-3 peptide fluorescence polarization, 2 h; Potency, µM, for inactives: max response, negative = inhibition, actives largely listed as inhibitors; hit rate 0.93% among 400,000; AID 504847; further: potency means the concentration at half of the fitted maximal effect; on the % scale 0 is the no-effect control and ±100 the full control effect
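The screen uses fluorescence polarization to detect compounds that interfere with recruitment of the SRC2-3 coactivator peptide to VDR; plates are read after 2 h at room temperature.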
PTAP TSG101 blk – blocks PTAP/TSG101 interaction to inhibit HIV-1 budding; Q99816; Fluorescence polarization, FITC-PTAP peptide / Tsg101 binding; Potency, µM (doses to about 115 µM), for inactives: top-dose activity change, negative = inhibition, actives largely listed as inhibitors; 340,000 tested, under 10 active; AID 493005; active means well fitted inhibition curve with a large enough effect in the main read-out, with a control signal flat, not every such curve was filed as active; inconclusive means small, poorly fitted or top-dose-only effect, or effect the other way, or a change in a side signal; inactive means no such curve, though single readings can be large or run the other way; further: potency means the concentration at half of the fitted maximal effect; % of control where 0% means no effect
Target sequence (Q99816 whole entry, looked up): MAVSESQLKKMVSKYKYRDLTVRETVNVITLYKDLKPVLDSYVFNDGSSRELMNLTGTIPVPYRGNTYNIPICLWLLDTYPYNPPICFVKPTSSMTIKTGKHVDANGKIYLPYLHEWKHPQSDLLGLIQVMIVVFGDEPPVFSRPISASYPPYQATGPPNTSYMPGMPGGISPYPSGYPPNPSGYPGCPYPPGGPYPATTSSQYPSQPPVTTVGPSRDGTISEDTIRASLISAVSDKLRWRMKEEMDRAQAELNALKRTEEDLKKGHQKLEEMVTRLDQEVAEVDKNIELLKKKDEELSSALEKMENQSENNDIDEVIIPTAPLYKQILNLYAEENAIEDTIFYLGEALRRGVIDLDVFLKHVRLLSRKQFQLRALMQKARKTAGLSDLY
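Steps: Tsg101 binding domain dispensed (10 uM final), compounds pinned in DMSO, FITC-labeled PTAP-motif peptide added (50 nM final); after 20 min binding at room temperature, polarization measured.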
TSHR antag – antagonists of human thyroid stimulating hormone receptor. TSHR-expressing cells, TSH-stimulated cAMP HTRF, 2 h; stronger effect = lower value. activity change, negative = inhibition, % at 11.5 µM. hit rate 0.2% among 330,000. AID 504810;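 active means activity change below a set negative limit, meaning inhibition stronger than a set level, cut at about -70% in these data; inconclusive means activity change between two set negative limits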; further: on the % scale 0 is the no-effect control and ±100 the full control effect
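TSHR-expressing cells, 200/well, pre-treated with compound, then stimulated with EC80 TSH (4nM final) for 2 hours at 37 deg C. cAMP measured by competitive HTRF: anti-cAMP cryptate antibody in lysis buffer plus cAMP-d2, read after 30 minutes at room temperature.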
Starred values were filed as active, the others as inactive; ? = inconclusive; . = no result shown. Unless noted, the call rests on the fitted dose curve; in most records, active means well fitted curve in the direction sought with a large enough effect; inconclusive means small, poorly fitted or top-dose-only effect, or another doubt; inactive means no such curve, though single readings can be large; an effect the other way counts as inactive or inconclusive.

SMILES	PLK1 PBD inh	uPA generation	VDR inh	PTAP TSG101 blk	TSHR antag
COc1ccc(C(=O)N2CCC[C@@]3(CCN(C(=O)Nc4cccc(C#N)c4)C3)C2)cc1	.	.	11%	.	.
CC(=O)NC1C(O)C[C@@](O)(C(=O)O)OC1[C@@H](O)C(O)CO (some centres undefined)	.	.	20%	.	.
O=C(Nc1cccc(C(F)(F)F)c1)c1csc(COCCO)n1	-17%	.	.	.	.
CC(C)(C)c1ccc(C(=O)Nc2ccc(C(=O)OCc3cc(=O)n4ccsc4n3)cc2)cc1	.	.	6%	.	.
Cc1sc(/N=C/c2c(O)ccc3ccccc23)c(C#N)c1C	.	.	.	.	8
Cc1ccc(NC(=O)CSc2nnc([C@H](C)NC(=O)OC(C)(C)C)o2)c(C)c1	-11%	2%	4%	1%	9
Cc1cccc(NC(=O)CCN2C(=O)C3C4C=CC(C4)C3C2=O)n1 (centres undefined)	12µM*	2%	0%	-3%	-1
Cc1ccc(S(=O)(=O)N2CCOCC2)cc1NC(=O)CSc1ccccn1	30µM*	1%	-4%	-3%	2
O=C(Nc1nncs1)C12CC3CC(CC(Cl)(C3)C1)C2	-6%	1%	8%	-1%	0
CC(=O)Nc1ccc2c(=O)n(-c3ccccc3)sc2c1	2.4µM*	.	.	.	.
COc1ccc(-c2cc(C(F)(F)F)n3nc(C(=O)Nc4sc5c(c4C(=O)OC(C)C)CCCC5)cc3n2)cc1OC	.	.	12%	.	.
Nc1cccc2cc(S(=O)(=O)O)ccc12	?	8%	-29%	-8%	.
O=C(Cn1nc(-c2ccco2)ccc1=O)Nc1ccc(Br)cc1	21µM*	4%	?	-6%	7
O=S(=O)(c1nccs1)N1CCN(c2nc(-c3cccs3)nc3ccccc23)CC1	.	.	-15%	.	.
Cc1ccccc1NC(=O)CN1C(=O)CSc2ccc(S(=O)(=O)N3CCCCC3)cc21	21µM*	-10%	-14%	0%	11
N=C1C(c2ccccc2)=C(O)CN1CCO	24µM*	15%	-11%	-6%	-3
Cc1ccc(C(=O)Nc2ncc3c(Cl)cccc3n2)cc1	21µM*	-10%	-22%	-5%	12
Cc1cccc(CSc2nnc3[nH]c(=O)cc(-c4ccccc4)n23)c1	.	.	-1%	.	.
c1cncc(-c2nn3c(Cn4nnc5ccccc54)nnc3s2)c1	17µM*	.	?	-4%	40
CCOC(=O)[C@]12CCC=C1N(CCC1=CCCCC1)C(=O)[C@H](CC(=O)NCc1ccc(OC)c(OC)c1)C2	-7%	.	.	.	.
O=C(Nc1nnc(S(=O)(=O)N2CCCC2)s1)c1ccccc1Cl	-3%	-6%	-9%	1%	-9
O=C1c2cccc3c([N+](=O)[O-])c(O)cc(c23)C(=O)N1Nc1ccccc1	27µM*	4%	?	-3%	-3
Nc1nc(N)c2[nH]c(=S)[nH]c2n1	24µM*	-5%	-15%	-3%	.
Cc1ccc(NC(=O)CCCn2c(=O)c3cccn3c3cccnc32)c(C)c1	.	.	4%	.	.
CN(C)S(=O)(=O)c1cc(NC(=O)CN2CCOCC2)ccc1Cl	24µM*	2%	-18%	-2%	-1
SMILES	PLK1 PBD inh	uPA generation	VDR inh	PTAP TSG101 blk	TSHR antag
COC(=O)N1C(=O)[C@](CC(C)C)(c2ccccc2)N1C(=O)OC	13µM*	?	79µM*	0%	24
S=c1cnc2ccccc2[nH]1	12µM*	6%	?	0%	2
COc1ccccc1CCNC(=O)C(=O)c1cn(CC(=O)N2CCOCC2)c2ccccc12	24µM*	-3%	?	-4%	21
COc1ccc(NC(=O)CSc2nnc(NC(=O)c3ccccc3C(=O)O)s2)cc1	17µM*	1%	-14%	1%	1
OCCC1CN(Cc2c(O)ccc3ccccc23)CCN1CCc1ccccc1 (centres undefined)	24µM*	1%	?	-2%	-14
Nc1cccc2c1C(=O)N(C(=O)/C=C/c1cccc(F)c1)C2=O	?	-5%	40µM*	-5%	9
c1ccc(CNc2nc(N3CCOCC3)nc(N3CCOCC3)n2)cc1	-6%	12%	7%	-8%	-2
CC(=O)c1ccc(NS(=O)(=O)c2ccc(N/C=C/C(=O)c3ccc(F)cc3)cc2)cc1	17µM*	0%	-25%	2%	-4
Nc1cc(S(=O)(=O)Nc2cc(Cl)ccc2Cl)ccc1N1CCCC1	30µM*	-6%	-6%	-4%	17
COc1ccc(-c2ccc(C(=O)Nc3cc(OC)c(OC)c(OC)c3)c3occc23)c(C)c1	-4%	.	.	.	.
COC(=O)c1ccccc1NC1=C/C(=N\S(=O)(=O)c2ccc(C(=O)O)cc2)c2ccccc2C1=O	?	-21%	25µM*	0%	-36
CC(C)Cn1c([N+](=O)[O-])nc2c1c(=O)[nH]c(=O)n2C	-1%	?	-18%	-4%	-13
O=C1c2ccccc2CC1Sc1nnc(-c2ccccn2)o1 (centres undefined)	24µM*	-2%	?	-1%	-1
Nc1c(-c2ccccc2)cnc2cc(-c3ccccc3)nn12	-1%	?	-14%	-2%	-15
COC(=O)CSc1nc2c(c(-c3ccc(O)cc3)c1C#N)CCCC2	-18%	-2%	-2%	0%	-4
N#Cc1cccc(-c2nccc(-n3ccnc3)n2)c1	.	.	50µM*	.	.
CS(=O)(=O)N(CC(=O)NCCSc1ccccc1)c1cc(C(F)(F)F)ccc1Cl	.	.	4%	.	.
